# Assay results published in PubChem BioAssay (NCATS).
# Inconclusive results are not listed. Unmarked numbers belong to inactive results. Calls come from the whole dose curve; as a rule, active = well fitted inhibition curve with a large enough effect; inconclusive = small, poorly fitted or top-dose-only effect; inactive = flat fitted curve, though single readings scatter.
# Target: Calcium and integrin-binding protein 1 (Homo sapiens) (UniProt Q99828)
# Experiment: Primary qHTS for Identification of Calcium Integrin Binding Protein 1 (CIB1) Competitor (AID 1508620);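 note: GST tagged CIB1 binding a fluorescein labelled alphaIIb integrin peptide tracer; top concentration of the series differs between compounds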
# Settings: CIB1-GST / FITC-alphaIIb peptide fluorescence polarization; series mostly up to 114 µM; activity change, negative = inhibition: at the top concentration
# How it was run: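 Fluorescence polarization competition: CIB1-GST (1 uM final) preincubated with compound 15 min at room temperature, then FITC-labeled alphaIIb peptide (100 nM final) added for another 15 min. Polarization read at Ex 480/Em 540.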
# % is set by controls: 0 for no effect and ±100 for the full control effect.
# Chain of Calcium and integrin-binding protein 1 (Homo sapiens) (Q99828 whole entry, looked up): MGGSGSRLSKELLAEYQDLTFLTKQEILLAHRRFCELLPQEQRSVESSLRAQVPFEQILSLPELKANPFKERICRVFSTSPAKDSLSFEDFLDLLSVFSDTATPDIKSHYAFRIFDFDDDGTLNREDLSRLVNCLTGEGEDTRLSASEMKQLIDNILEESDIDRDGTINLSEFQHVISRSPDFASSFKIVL
row,Structure (SMILES),"activity change, negative = inhibition"
1,O=C1CCc2cc(S(=O)(=O)Nc3ccc(Cl)cc3)ccc2N1,-1.62%
2,Cn1nnnc1Sc1ncnc2scc(-c3ccc4c(c3)OCO4)c12,4.77%
3,COc1cc(NC(=O)C(OC(=O)CNC(=O)c2ccccc2)c2ccccc2)c(OC)cc1Cl (configuration not stated),1.25%
4,Cc1cc(C)nc(NC(=S)N2CCN(Cc3cccc4ccccc34)CC2)c1,-18.4%
5,CC(=O)Nc1cccc(S(=O)(=O)Nc2ccc(C)c(C)c2)c1,4.3%
6,COc1cccc(C2c3c(ncn(-c4ccccc4Br)c3=N)Oc3ccc4ccccc4c32)c1 (configuration not stated),0.941%
7,CCCCC(OC(=O)CNC(=O)c1ccccc1)C(=O)Nc1cc(C(F)(F)F)ccc1Cl (configuration not stated),3.67%
8,CC(=O)Nc1sc2c(c1-c1ccc3c(c1)CCO3)CCNC2,1.43%
9,Cc1ccc(NS(=O)(=O)c2cc3c(cc2-c2ccsc2)NC(=O)CO3)cc1C,0.612%
10,Cc1cccc(-n2cnc3cc(C(=O)N4CCCCCC4)ccc32)c1,2.32%
11,O=C1c2ccccc2C(=O)N1c1cccc(O)c1,0.998%
12,O=C(NC(c1ccco1)c1cc(Cl)c2cccnc2c1O)c1ccccc1 (configuration not stated),-7.47%
13,O=C(CNC(=O)c1ccc2n[nH]nc2c1)OC(C(=O)Nc1cc(C(F)(F)F)ccc1Cl)c1ccccc1 (configuration not stated),-8.92%
14,COc1ccc(CN2C(=O)c3ccccc3NC2c2ccc(OC)c(COc3ccc(NC(C)=O)cc3)c2)cc1 (configuration not stated),5.34%
15,COc1cccc(CNc2ccc(S(=O)(=O)Nc3cc(C)on3)cc2)c1O,-4.73%
16,COc1ccc(/C=C2/C(=O)Nc3ccccc32)cc1O,-15.2%
17,NC(=O)c1cccc(-c2noc(-c3ccccc3F)n2)c1,-0.173%
